# Assay outcomes from PubChem BioAssay.
# D2 ag-1 = human D2 receptor agonism in beta-arrestin assay; P14416; DiscoveRx PathHunter D2 beta-arrestin, luminescence, 90 min; 100% = 57 uM dopamine signal; activation, % (no concentration beside the values); 0.084% of 360,000 active; AID 624465; in the data active means activation above about 40%; inconclusive means between about 15% and that limit
# Target sequence (P14416 whole entry, looked up): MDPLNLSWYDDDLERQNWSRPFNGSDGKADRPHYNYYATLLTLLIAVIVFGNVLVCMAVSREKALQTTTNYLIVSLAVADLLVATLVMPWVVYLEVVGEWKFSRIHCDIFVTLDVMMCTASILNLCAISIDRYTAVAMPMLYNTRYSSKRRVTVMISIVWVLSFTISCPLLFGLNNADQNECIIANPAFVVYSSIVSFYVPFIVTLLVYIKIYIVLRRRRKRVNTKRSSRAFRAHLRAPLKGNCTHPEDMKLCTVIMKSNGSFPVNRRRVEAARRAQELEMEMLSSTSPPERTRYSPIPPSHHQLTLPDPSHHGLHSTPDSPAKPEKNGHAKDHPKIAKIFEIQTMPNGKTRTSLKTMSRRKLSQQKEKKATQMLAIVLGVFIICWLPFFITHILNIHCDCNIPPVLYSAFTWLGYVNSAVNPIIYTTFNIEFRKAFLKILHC
#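 Agonist mode: compounds alone added to overnight-plated D2 PathHunter cells for 90 min at 37 C, with 57 uM final dopamine (EC100) defining full response. Beta-arrestin recruitment detected by chemiluminescent reagent, read after 1 h at ambient temperature.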
# D2 PAM-1 = D2 dopamine receptor (human) potentiation; P14416; HEK293 T-REx D2, calcium flux, EC20 dopamine potentiation; potentiation, % at 10 µM; 0.34% of 340,000 active; AID 485347;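 active means potentiation over 3 SD above the plate norm, cut at about 30% in these data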
#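 Potentiation of an EC20 dopamine calcium response is measured in a force-coupled, tetracycline-inducible Hek293 Trex D2 line. Compound-only kinetic reads over 180 s flag agonists before dopamine addition.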
# D2 ag-2 = D2 dopamine receptor (human) agonism | activation, % at 2 µM | HEK293 T-REx D2 cells, calcium flux agonist mode | AID 485358 | P14416 | 0.53% of 340,000 active;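 active means activation over 3 SD above normal in the single-dose calcium agonist read, cut at about 30% in these data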
#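 Agonism scored from kinetic calcium signal (1 read/sec, 180 s) following compound pin transfer, after a 10 s baseline. Cells: HEK293 Trex line expressing inducible D2 receptor coupled to calcium, dye-loaded after overnight culture at 30 C.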
# D2 PAM-2 = positive allosteric modulators of human D2 dopamine receptor; P14416; DiscoveRx D2 beta-arrestin cells, luminescence, 90 min; 100% = 57 uM dopamine signal; potentiation, % (concentration not given with the values); 0.23% of 360,000 active; in the data active means potentiation above about 50%; inconclusive means mostly about 30% to 49%
#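 D2 cells co-treated with compound plus 50 nM dopamine (EC20) for 90 min at 37 deg C to detect potentiation. Beta-arrestin recruitment was read as enzyme-fragment luminescence after 1 h at ambient temperature. Full response was set by 57 uM dopamine.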
# D2 antag = D2 dopamine receptor (human) antagonism | P14416 | HEK293 TREx D2 cells, calcium flux, dopamine EC80 | AID 485344 | 2% of 340,000 active | inhibition, % at 10 µM; in the data active means inhibition above about 30%; inactive means below that, where a call was filed
#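 Compounds are added to dye-loaded, induced HEK293 T-REx cells coupled to calcium release via D2; after a 3 min kinetic read an EC80 dopamine stimulus is given and fluorescence is recorded for 3 more min.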
# A number is an active result; – = inactive; ? = inconclusive; · = not tested or not shown. An excerpt weighted towards active compounds, which were near 2.4% of everything screened.
SMILES,D2 ag-1,D2 PAM-1,D2 ag-2,D2 PAM-2,D2 antag
COc1ccccc1N1CCN(CC(=O)Nc2ccc(Cl)c(C(F)(F)F)c2)CC1,–,–,–,–,80.7
O=c1c(O)c(-c2cccs2)oc2ccccc12,–,–,42,–,–
CC(C)(C)C(=O)COC(=O)c1c2c(nc3ccccc13)CCC2,–,39,–,–,–
CCn1c(C(=O)NCc2ccccc2Br)cc2oc3ccccc3c21,·,–,–,·,·
COCc1ccc(CN2CCC(C(=O)Nc3cccc(-c4cscn4)c3)CC2)o1,–,–,–,–,31.9
CCOC(=O)C1CCCCN1C(=O)c1ccc2nc(Cc3ccc(OC)cc3)oc2c1 (stereo not drawn),?,31,–,–,–
Cc1ccc(NC(=O)c2ncn(CCCN3CCN(c4ccccn4)CC3)n2)cc1C,–,·,·,–,·
CCOC(=O)C1CCN(CCCSc2ccc(Cl)cc2)CC1,–,–,–,–,46
COc1cc(NC(=S)N2CCN(c3ccccn3)CC2)cc(OC)c1OC,–,·,·,–,·
CCOc1ccc(NC(=S)NC(=O)Cc2ccccc2)cc1,–,–,–,–,–
Cc1sc2c(c1C)c(=O)n(-c1ccc(Cl)cc1)c(=O)n2Cc1c(F)cccc1Cl,·,–,–,·,·
CCOc1ccccc1-n1c(N)c(C(=O)OC)c2nc3ccccc3nc21,·,–,–,·,·
O=C(O)C1CCN(C(=O)COc2ccc3c4c(c(=O)oc3c2)CCC4)CC1,–,–,–,–,–
COc1ccccc1N(C)c1cc2c(c3c1ccn3C)C1CCC2O1 (stereo not drawn),–,·,·,–,·
Cc1cccc(NC(=O)CCN2CCN(c3ccccc3F)CC2)c1,·,–,·,·,·
COc1ccc(CCn2c3c(c(=O)[nH]c2=O)C(NC(=O)c2ccccc2OC)(C(F)(F)F)C(=O)N3)cc1OC (stereo not drawn),·,–,–,·,·
CC(=O)c1ccc2c(c1)C1C=CCC1C(c1ccncc1)N2 (stereo not drawn),–,–,–,86,–
COc1ccc(N(C(=O)CNC(=O)c2ccco2)C(C(=O)NC2CCCC2)c2cccnc2)cc1 (stereo not drawn),–,–,–,–,–
Cc1cccc(C(=O)NC(=S)NNC(=O)c2cccs2)c1,–,–,–,–,–
O=C(NC1CC2CCCC(C1)N2Cc1ccccc1)c1cccc(Cl)c1 (stereo not drawn),–,–,–,–,90
OCC[C@@H]1C[C@H](O)[C@@H](O)[C@]2(OCc3ccc(CO)cc32)O1,–,·,·,–,·
CCCS(=O)(=O)c1nc(S(=O)(=O)c2ccc(C)cc2)c(N2CCN(CC)CC2)s1,–,–,–,–,67
CN(Cc1ccccc1)C(=O)CN1CCN(C(c2ccccc2)c2ccccc2)CC1,–,–,–,–,51
O=C(N/N=C/c1cccc2ccccc12)c1cccnc1,–,–,–,–,37
CSc1ccccc1NC(=O)Nc1ccc(F)c(Cl)c1,–,–,–,–,43
SMILES,D2 ag-1,D2 PAM-1,D2 ag-2,D2 PAM-2,D2 antag
COc1ccc(C(C)(C)C)cc1NC(=O)CCCn1c(=O)oc2ccccc21,–,–,–,–,51
O=C(CN1C(=O)C2C3C=CC(C3)C2C1=O)N1CC(=O)N(CCc2ccccc2)C(=O)C1 (stereo not drawn),–,–,–,–,–
C=CCN1C(=O)/C(=C/C=C2/N(CC)c3ccc(S(=O)(=O)N(C)C)cc3N2CC)SC1=S,–,–,52,–,–
Cc1ccc(C(C)C)c(OC(C)C(=O)NCC2(N(C)C)CCCCC2)c1 (stereo not drawn),·,–,–,·,·
Cc1cc(C)n2nnnc2n1,–,–,–,–,38
O=[N+]([O-])c1cccc(C2Nc3cccc4cccc(c34)N2)c1,?,–,–,105,–
CCc1ccc(NS(=O)(=O)c2c(-c3ccccc3)csc2C(=O)OC)cc1,·,–,–,·,·
COCc1nc2cccnc2n1C1CCN(S(=O)(=O)N(C)C)CC1,·,–,–,·,·
CN(C)C1(CNC(=O)c2cccc(S(=O)(=O)NCc3ccccc3)c2)CCCCC1,–,–,–,–,45
Cc1cc(C(=O)OC(C)C(=O)Nc2nc(-c3ccccc3)cs2)c(C)o1 (stereo not drawn),–,–,–,–,–
COc1cccc(NC(=O)C2CC(=O)N(Cc3ccco3)C2)c1 (stereo not drawn),–,–,–,–,37
Cc1cccc(NC(=O)CN2C(=O)CSc3ccc(S(=O)(=O)N4CCCC4)cc32)c1C,·,–,–,·,·
CCOC(=O)C1CCN(CCC(=O)Nc2ccc(Cl)cc2)CC1,–,–,–,–,–
CCOC(=O)c1nc2nc(-c3cccs3)cc(C(F)(F)F)n2n1,–,–,–,–,–
COc1ccc(-c2cn3cccnc3n2)cc1NC(=O)Nc1ccc(Cl)cc1,·,–,–,·,·
O=[N+]([O-])c1ccc(C(c2sc3nc(-c4ccco4)nn3c2O)N2CCC3(CC2)OCCO3)cc1 (stereo not drawn),·,–,–,·,·
c1csc(CSc2nc3ccccc3s2)c1,–,–,–,–,39
NC(=O)c1cc2ccccc2o/c1=N/NC(=O)c1cccc(Cl)c1,–,–,–,–,49
Cc1ccc(Cn2c(C)c(CNC(C)c3ccccc3)c(C(=O)O)c2C)cc1 (stereo not drawn),·,–,–,·,·
CCCCn1c(N)c(N(CC(C)C)C(=O)c2ccc(Br)s2)c(=O)[nH]c1=O,–,·,·,–,·
Cc1ccsc1C(C(=O)NCc1ccccc1)N(C(=O)c1csnn1)c1ccccc1 (stereo not drawn),–,–,–,–,33
Cc1noc(C)c1C(=O)OCC(=O)NC1CC1,–,–,–,–,–
Cc1ccccc1CNC(=O)Cn1ncn2nc(-c3cccs3)cc2c1=O,·,–,–,·,·
CCCc1nc2ccc(Br)cn2c1Cc1cccc(Cl)c1,–,·,·,–,·
COc1ccc(-c2nnc(NC(=O)c3ccccc3C)o2)cc1,–,–,–,–,51
SMILES,D2 ag-1,D2 PAM-1,D2 ag-2,D2 PAM-2,D2 antag
Cc1cc(C)cc(NC(=O)CSc2nnc(COc3ccccc3Cl)o2)c1,·,–,–,·,·
Cc1cccc2cc(C#N)c(SCC(=O)N3CC(=O)Nc4ccccc43)nc12,–,–,–,–,34
N#Cc1c(N2CCN(C(=O)c3ccco3)CC2)nc(-c2ccccc2)c2c1CCCC2,–,–,–,–,32
COc1ccc(N2CCN(C(=O)CCc3c[nH]c4ccccc34)CC2)cc1,–,–,–,–,–
COc1ccc(OC)c(C(=O)NC(CC(N)=O)c2ccc(N3CCN(c4ccccn4)CC3)c([N+](=O)[O-])c2)c1 (stereo not drawn),–,–,–,–,32
COc1cccc(/C(O)=C2/C(=O)C(=O)N(c3ccccn3)C2c2ccc(OC)c(OC)c2)c1 (stereo not drawn),–,–,–,–,32
CCOP(=O)(OCC)C(Nc1cccc(C(F)(F)F)c1)c1ccc(C)cc1 (stereo not drawn),–,–,37,–,–
